Source: PubChem BioAssay
An excerpt weighted towards active compounds, which were near 4.1% of everything screened.
Rv3671c protease: inhibitors of M. tuberculosis serine protease Rv3671c | P9WHR9 | inhibition, % at 5.96 µM | 320,000 compounds, 0.048% hits; in the data active = inhibition above about 38%;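 also: extracellular domain of Rv3671c used as enzyme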
Target sequence (P9WHR9 whole entry, looked up, the tested form may be a part): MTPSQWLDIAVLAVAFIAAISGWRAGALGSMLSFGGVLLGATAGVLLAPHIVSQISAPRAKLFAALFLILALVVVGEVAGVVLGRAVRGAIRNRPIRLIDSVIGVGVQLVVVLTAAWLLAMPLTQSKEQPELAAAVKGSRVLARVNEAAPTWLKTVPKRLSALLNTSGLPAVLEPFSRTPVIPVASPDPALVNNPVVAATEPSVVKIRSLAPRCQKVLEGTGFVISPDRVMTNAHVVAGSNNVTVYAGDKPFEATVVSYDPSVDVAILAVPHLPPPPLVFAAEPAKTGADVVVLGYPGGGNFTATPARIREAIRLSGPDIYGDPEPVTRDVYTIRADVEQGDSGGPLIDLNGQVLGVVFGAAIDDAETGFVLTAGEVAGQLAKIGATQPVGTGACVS
RecA intein inh: blocks M. tuberculosis RecA intein splicing; P9WHJ3; cell-free RecA intein splicing, fluorescence; inhibition, % (concentration not given with the values); 290,000 compounds, 0.75% hits; AID 2221; in the data active = inhibition above about 30%
GDH-TPI counter-1: inhibits GDH-TPI coupling enzymes, artifact for Mtb FBA screen | 360,000 compounds, 1.2% hits | inhibition, % at 4.8 µM | AID 588335 | GDH-TPI coupled enzyme counterscreen, NADH absorbance; in the data active = inhibition above about 30%
Vc quorum ag: quorum light induction in luxS cqsA deficient V. cholerae; V. cholerae BH1578 lux reporter, luminescence, 6 h; activation, % at 18.7 µM; 350,000 compounds, 0.16% hits; AID 588436; in the data active = activation mostly above about 9.7%, no sharp cut-off
FBA Mtb inh: inhibitors of M. tuberculosis fructose-bisphosphate aldolase. P9WQA3. purified M. tuberculosis FBA, fluorescence read-out. inhibition, % at 1 µM. 360,000 compounds, 2.3% hits
UGM FP inh: blocks M. tuberculosis UGM enzyme | purified UGM, fluorescence polarization probe displacement | inhibition, % at 10 µM | 320,000 compounds, 0.06% hits | AID 504406; in the data active = inhibition above about 10%, passing the limit was not always enough
Mtb FBA inh conf: confirmation of M. tuberculosis fructose-bisphosphate aldolase inhibitors. 5,600 compounds, 78% hits. purified M. tuberculosis FBA, fluorescence read-out. inhibition, % at 1 µM. shares compounds with FBA Mtb inh
GDH-TPI counter-2: inhibits GDH-TPI coupling enzymes, flagging Mtb FBA hits; shares compounds with FBA Mtb inh; GDH-TPI coupled enzyme counterscreen, fluorescence; inhibition, % at 1 µM; 5,600 compounds, 81% hits; AID 652141; in the data active = inhibition above about 10%
A number is an active result; 0 = inactive; ? = inconclusive; - = no result shown; + = active, no number. Rule as the data show it, unless noted: active = inhibition above about 27%; inactive = the rest.

SMILES	Rv3671c protease	RecA intein inh	GDH-TPI counter-1	Vc quorum ag	FBA Mtb inh	UGM FP inh	Mtb FBA inh conf	GDH-TPI counter-2
CCN(CC)c1nc2cc(OC)ccc2cc1C#N	0	0	0	0	32	0	50	35
CCCNC(=O)c1cc(C2CCCN(C(=O)C3CCCCC3)C2)on1 (configuration not stated)	-	-	0	0	0	-	-	-
Cc1nc(C(=O)O)cc2c1[nH]c1ccccc12	0	0	0	0	85	0	+	+
O=C1NC(c2ccc3c(c2)OCO3)Nc2ccccc21 (configuration not stated)	0	0	0	0	0	0	-	-
Cc1ccc(-c2nc3ccccn3c2NCc2ccc3c(c2)OCO3)cc1	0	0	0	0	0	0	-	-
CCN(CC)c1ccc2c(C)cc(=O)oc2c1	0	-	0	0	108	0	125	88
c1ccc(-c2nc3c4ccccc4ccn3c2Cc2ccsc2)cc1	-	-	-	-	0	-	-	-
Cc1oc2cc(O)ccc2c(=O)c1N1C(=O)c2ccccc2C1=O	0	0	0	0	0	0	-	-
C#CCN(C[C@@H]1[C@@H](OC(=O)NC2CCCC2)[C@@H](OC(=O)NC2CCCC2)CN(C(=O)OC(C)C)N1C(=O)OC(C)C)S(=O)(=O)c1ccc(C)cc1	-	-	0	0	0	-	-	-
CC(=O)C12CCCCC1CC1[C@@H]3CC(C)C4=CC(=O)CC[C@]4(C)C3CC[C@@]12C (some centres not stated)	-	0	0	0	34	-	187	175
CC1Nc2ccccc2C(=O)N1NS(C)(=O)=O (configuration not stated)	0	-	0	0	50	0	74	61
COc1cc(NC(=O)c2cc(Cl)ccc2Cl)ccc1-c1cc2ccccc2oc1=O	0	0	0	0	0	0	-	-
COCCNC(=O)c1cn(CCOC)c(=O)c2c1c1ccccc1n2C	0	0	0	0	27	0	134	104
COc1cc(NC(=O)Nc2ccc(Cl)c(Cl)c2)c(C(=O)O)cc1OC	0	0	0	0	104	0	49	47
CCN1C(=O)[C@H]2[C@@H](c3ccc(-c4ccc(OC)cc4)c(OC)c3)N[C@@](C)(C(=O)OC)[C@H]2C1=O	0	0	0	0	35.2	0	39.3	43.2
CC[C@H](NC(=O)/C=C/[C@H]1O[C@@H](n2cc(C)c(=O)[nH]c2=O)C[C@@H]1O)c1ccccc1	-	-	-	-	0	-	-	-
Cc1nc(C(=O)NCCO)cc2c1[nH]c1ccccc12	-	0	0	0	0	0	-	-
CCCCC(c1nnnn1CCOC)N1CCN(CC)CC1 (configuration not stated)	0	-	0	0	38	0	91	62
Cc1cc2cc(CCNS(C)(=O)=O)c(=O)[nH]c2cc1C	0	0	0	0	0	0	-	-
O=C(CC1SCCNC1=O)NCc1ccccc1 (configuration not stated)	-	-	0	0	0	-	-	-
CCCCCCCC[n+]1cccc2c3ccccc3ccc21	0	0	0	0	67	0	65	42
CCC(C)Sc1ccc(-c2nc3ccccn3c2NCc2ccccc2)cc1OC (configuration not stated)	0	-	0	0	41	0	116	90
O=C1CC(O)(C(F)F)Oc2ccc3ccccc3c21 (configuration not stated)	0	0	0	0	44	?	31	22
CCOC(=O)N1CCC(NC(=O)CSCc2nc(-c3ccc(C)cc3)oc2C)CC1	0	0	0	0	51	0	0	20
CC(C)CN1C(=O)C(=O)N(CC(=O)c2ccc3c(c2)OCO3)C1=O	0	0	0	0	0	-	-	-
SMILES	Rv3671c protease	RecA intein inh	GDH-TPI counter-1	Vc quorum ag	FBA Mtb inh	UGM FP inh	Mtb FBA inh conf	GDH-TPI counter-2
COCCNc1nnc(SC(C)C(=O)Nc2c(C)n(C)n(-c3ccccc3)c2=O)s1 (configuration not stated)	0	0	0	0	0	0	-	-
CCCCN(C)c1c(C)nc2ccc(C(=O)NCc3ccc(OC)cc3)cn12	-	-	0	0	0	-	-	-
Cc1nc2c(c(C)nn2-c2ccccc2)c(C)c1CCC(=O)Nc1ccc(CN2CCCC2)cc1	0	0	0	0	30.5	0	65.8	48.9
Cc1c(OCC(=O)N[C@@H](Cc2ccccc2)C(=O)O)ccc2c1oc(=O)c1ccccc12	0	0	0	0	52	0	+	+
Cc1ccc2nc(-c3ccsc3)c(NC3CCCC3)n2c1	0	0	0	0	28	0	0	14
Cc1oc2cc(O)ccc2c(=O)c1Oc1ccccc1Br	0	0	0	0	96	0	0	0
CC(C)N(CCCNC(=O)c1ccc(CS(=O)(=O)c2c(Cl)cccc2Cl)o1)Cc1ccccc1	0	0	0	0	0	0	-	-
CC(C)C[C@@H](CNCC(=O)[C@H](CC(C)C)NC(=O)c1[nH]cnc1C(=O)N[C@H](CN)CC(C)C)NC(=O)c1nc[nH]c1C(=O)N[C@@H](CC(=O)O)C(=O)O	-	-	0	0	0	-	-	-
c1ccc(CN2CCC(Nc3nc(-c4cccnc4)nc4ccccc34)CC2)cc1	0	0	0	0	0	0	-	-
CCCCN(C)CCNC(=O)CCn1nc(-c2ccc(Cl)cc2)ccc1=O	0	0	0	0	0	0	-	-
CCCC1NC(C(=O)O)Cc2c1[nH]c1ccccc21 (configuration not stated)	-	0	0	0	28.8	0	36.3	35.1
Cc1cccc(C)c1C(O)c1ncc(-c2cccc3ccccc23)[nH]1 (configuration not stated)	-	-	0	0	56.5	-	0	0
CC(C)N(C(=O)[C@H]1C[C@H](CC(=O)NC(C)(C)C)C(=O)N2CCc3c([nH]c4cc(-c5ccco5)ccc34)[C@]12C)C(C)C	-	-	0	0	0	-	-	-
CCc1cc(=O)oc2c(C)c(OC(C)C(=O)NCCCn3ccnc3)ccc12 (configuration not stated)	0	0	0	0	65.6	0	77.5	67.8
CC(=O)Nc1ccc2c(CSc3nnc(N)s3)cc(=O)oc2c1	0	0	42	0	27	0	78	67
c1ccc(Nc2ccccc2)cc1	0	0	0	0	0	0	-	-
Cc1[nH]n2c(=O)c3c(nc2c1-c1ccccc1)CCC3	0	0	0	0	28	0	131	97
COc1ccc2cc(C(=O)C3CCCN(Cc4ccccn4)C3)ccc2c1 (configuration not stated)	0	0	0	0	41	0	+	+
CN1c2cccc3cccc(c23)N(C)C1(C)C	0	0	0	0	72	0	0	0
CCOc1ccc(NC(=O)CN2C(=O)NC(C)(c3ccc4c(c3)OCCCO4)C2=O)cc1OCC (configuration not stated)	-	-	0	0	0	-	-	-
COc1ccc2[nH]c3c(=O)n(N)c(=O)[nH]c3c2c1	-	0	0	0	107	0	33	31
